Shown are actives, neighbours in structure and some others; about 2.6% of the full set was active somewhere.
PRMT1 FP inh – PRMT1 methyltransferase inhibitors, primary screen, biochemical, fluorescence polarization. Protein arginine N-methyltransferase 1 (Homo sapiens), Q99873. recombinant PRMT1, activity-based probe fluorescence polarization. inhibition, % at 2.79 µM. actives 1.3% (n = 370,000). AID 652257, 2013;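 active = inhibition above about 21% made by adding two undisclosed values, limit read from the data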
TLR4 MyD88 comp – inhibitors of TLR4-MyD88 association in cells, primary screen, cell-based, HeLa CL3-4, BLA complementation, FRET ratio. Toll-like receptor 4 (Homo sapiens) + Myeloid differentiation primary response protein …. inhibition, % at 8.4 µM. HeLa CL3-4 TLR4/MyD88 BLA complementation. actives 0.18% (n = 200,000). AID 861, 2007; in the data active = inhibition above about 25%
ABHD5 PLIN5 PPI – ABHD5-PLIN5 interaction inhibitors, primary screen, cell lysate, split luciferase complementation, luminescence. Split G. princeps luciferase complementation, 4 h. actives 0.78% (n = 360,000). AID 602281, 2012. Perilipin-5 (Homo sapiens) + 1-acylglycerol-3-phosphate O-acyltransferase ABHD5 (Homo …. inhibition, % at 4 µM;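 active = inhibition above the mean inhibition across every tested compound plus 3 SD, cut at about 22% in these data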
TLR9-MyD88 inh – inhibitors of TLR9-MyD88 association in cells, primary screen, cell-based, CHO, BLA complementation, fluorescence. CCF4 FRET ratio. inhibition, % at 4.98 µM. actives 0.21% (n = 340,000). AID 504734, 2011;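 active = inhibition above the mean over all tested compounds plus 3 SD, cut at about 21% in these data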
NOD2 RIPK2 PPI – NOD2-RIPK2 binding disruptors in cells, primary screen, fluorescence, CHO cells, BLA complementation | actives 0.38% (n = 360,000) | Receptor-interacting serine/threonine-protein kinase 2 (Homo sapiens), O43353 | inhibition, % at 4.98 µM | CCF4 ratio | AID 624267, 2012; in the data active = inhibition above about 21%
Target sequence (O43353 whole entry, looked up): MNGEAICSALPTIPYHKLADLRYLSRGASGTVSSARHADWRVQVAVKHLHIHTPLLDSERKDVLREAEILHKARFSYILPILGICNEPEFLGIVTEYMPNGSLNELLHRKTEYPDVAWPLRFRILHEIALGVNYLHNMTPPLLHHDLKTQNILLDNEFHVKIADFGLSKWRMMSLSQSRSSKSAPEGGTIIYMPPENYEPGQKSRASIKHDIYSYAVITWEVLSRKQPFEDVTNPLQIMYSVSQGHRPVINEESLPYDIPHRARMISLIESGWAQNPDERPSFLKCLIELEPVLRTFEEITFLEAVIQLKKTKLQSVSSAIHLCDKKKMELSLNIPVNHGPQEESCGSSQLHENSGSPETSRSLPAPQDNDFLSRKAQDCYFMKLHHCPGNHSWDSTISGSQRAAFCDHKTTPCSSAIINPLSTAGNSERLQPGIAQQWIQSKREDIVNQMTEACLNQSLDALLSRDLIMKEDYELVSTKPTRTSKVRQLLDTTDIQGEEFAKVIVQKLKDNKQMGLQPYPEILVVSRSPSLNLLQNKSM
Exocytosis inh – LAMP-1 surface exposure blockers, TALL-104 cells – cell-based, flow cytometry, MLPCN library, primary screen | TALL-104 LAMP-1 surface exposure; cells stimulated with thapsigargin and PMA | inhibition, % at 10 µM | actives 0.66% (n = 360,000);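 active = inhibition above about 55%, limit read from the data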
ABHD5-PLIN5 conf – ABHD5-PLIN5 interaction inhibitors, confirmation, biochemical, luminescence; shares compounds with ABHD5 PLIN5 PPI; inhibition, % at 4 µM; actives 67% (n = 2,200); AID 651612, 2012; in the data active = inhibition above about 23%
HNF4 counter – HNF4 dimerization inhibitors, counter-screen for ABHD5-PLIN5 interaction inhibitor project, biochemical, split-luciferase complementation, luminescence; actives 77% (n = 2,200); AID 651674, 2012; shares compounds with ABHD5 PLIN5 PPI; inhibition, % at 4 µM;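 active = mean inhibition across replicate wells exceeding the computed hit threshold, cut at about 13% in these data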;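 note: light from luciferase halves that rejoin when HNF4 fusion proteins dimerize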
Numbers stand for hits; 0 = inactive; - = no result given.

SMILES	PRMT1 FP inh	TLR4 MyD88 comp	ABHD5 PLIN5 PPI	TLR9-MyD88 inh	NOD2 RIPK2 PPI	Exocytosis inh	ABHD5-PLIN5 conf	HNF4 counter
Cc1ccc2c(c1C)NC(C(=O)O)C1CC=CC21 (configuration not stated)	-	-	0	0	0	0	-	-
Cc1ccccc1-c1cccc2[nH]c3c(c12)CCN1C(=O)[C@H]2[C@H](C)ON(C)[C@H]2C[C@@H]31	0	-	-	-	-	-	-	-
CN1CCCCC(NC(=O)c2ccccn2)C1=O (configuration not stated)	0	-	-	-	-	-	-	-
CC(=O)Nc1cccc(C(=O)/C=C/c2ccc(F)cc2)c1	0	0	68.4	0	0	0	88.0	79.5
N#Cc1ccccc1OCc1cn(CC(=O)c2ccc(O)cc2)nn1	0	-	30.6	0	0	0	66.4	39.1
O=C(CC(CC(=O)c1ccccc1)c1ccccc1)c1ccccc1	0	-	0	0	0	0	-	-
CCCCC[C@H](O)/C=C/C1C(=O)C=C[C@H]1C/C=C\CCCC(=O)OC (some centres not stated)	0	-	36	0	0	0	45	61
CCN(CC)CCOCCOC(=O)C1(c2ccccc2)CCCC1	0	-	58	0	0	0	77	36
COc1ccccc1NC(=S)NNC(=O)c1ccccc1	0	0	0	0	0	0	-	-
COc1cc(F)ccc1-c1cc(C(=O)NCc2cc(C(F)(F)F)cc(C(F)(F)F)c2)[nH]n1	0	-	0	-	0	0	-	-
COc1cc(NC(=O)c2cnn3c(C)cc(C)nc23)cc(OC)c1OC	0	-	-	-	-	-	-	-
CC1CCC(C(C)C)C(OC(=O)Cn2c(-c3ccc(Cl)cc3)[n+](C)c3ccccc32)C1 (configuration not stated)	0	-	34	0	0	0	0	0
CC(C(Sc1ccccc1N)c1ccccc1)[N+](=O)[O-] (configuration not stated)	53.0	-	26.7	0	0	0	63.4	77.3
O=C1CC(N2CCN(S(=O)(=O)c3ccc([N+](=O)[O-])cc3)CC2)C(=O)N1c1ccccc1F (configuration not stated)	0	-	0	0	0	0	-	-
COc1ccc(/C=C/C(=O)c2cc(Br)ccc2O)cc1OC	0	0	0	0	0	0	-	-
CNc1ccc(Br)cc(C(=O)/C=C/c2cc(OC)ccc2OC)c1=O	26	0	26	0	0	0	63	58
NC(c1ccccc1)c1csc(NC(=O)Nc2cccc(Cl)c2)n1 (configuration not stated)	0	-	0	-	0	0	-	-
Nc1ccccc1SC(CC(=O)c1ccccc1)c1ccccc1 (configuration not stated)	-	-	67.7	0	0	0	0	78.7
CN(C)CCCN1CC(=O)N2CCc3ccc(Br)cc3C2CC1=O (configuration not stated)	0	-	-	-	-	-	-	-
Nc1[nH]c(C(=O)c2ccc(Cl)cc2)c(-c2ccc(Br)cc2)c1C(=O)NCCc1c[nH]c2ccccc12	0	-	-	-	-	-	-	-
COc1cc(CNCCN2CCOCC2)ccc1OCc1ccc(Cl)cc1	0	0	0	0	0	0	-	-
O=C(c1ccc(F)cc1)C(CN1CCOCC1)c1ccccc1 (configuration not stated)	0	0	37.8	0	0	0	28.7	99.5
O=C(O)C(Cc1ccccc1)N1C(=O)CCC1=O (configuration not stated)	0	0	0	0	0	0	-	-
COCc1c(C(=O)NCC(c2ccco2)N2CCCC2)oc2ccccc12 (configuration not stated)	0	-	0	0	0	0	-	-
CCCCCNC(=O)C(C1CC1)n1c(=O)c(-c2ccco2)nc2ccccc21 (configuration not stated)	22.2	-	31.3	-	0	0	61.2	23.2
SMILES	PRMT1 FP inh	TLR4 MyD88 comp	ABHD5 PLIN5 PPI	TLR9-MyD88 inh	NOD2 RIPK2 PPI	Exocytosis inh	ABHD5-PLIN5 conf	HNF4 counter
Cc1ccc(-c2ccc(C3C(C#N)=C(N)Oc4n[nH]c(C)c43)o2)cc1 (configuration not stated)	0	0	23.7	0	0	0	26.5	44.1
COc1ccccc1OCc1nnc(SCC(=O)NCc2ccco2)n1Cc1ccco1	0	0	31	0	0	0	48	34
O=C(OCc1cn(Cc2ccc(C(F)(F)F)cc2)nn1)N1CCOCC1	0	-	-	-	-	-	-	-
CCCC1=NN(C(=O)C(=O)Nc2ccc(Br)cc2)C(O)(C(F)(F)F)C1 (configuration not stated)	0	0	23	0	0	0	37	42
C[C@H](O)[C@@H]1C(=O)N2CCc3c([nH]c4c(-c5ccccc5)cccc34)[C@@H]2C[C@@H]1N(C)C(=O)c1ccccc1F	0	-	-	-	-	-	-	-
CN1CCN(C2=Cc3ccc(Cl)cc3Sc3ccc(F)cc32)CC1	0	0	29	0	0	0	0	0
Cc1[nH]nc2c1C(c1ccc(-c3ccc(Cl)cc3)o1)C(C#N)=C(N)O2 (configuration not stated)	0	0	27.5	0	0	0	0	43.6
CCN(CC)C(=O)CSc1nc2ccccc2c(=O)n1OC(C)C	0	0	24.1	0	0	0	0	0
O=C(Cc1cccc([N+](=O)[O-])c1)Nc1ccc(C(=O)N2CCCCC2)cc1	0	-	25	0	0	0	0	0
CC1(C)CC(=O)/C(=C\c2cccc([N+](=O)[O-])c2)C(C)(C)N1	0	0	26	0	0	0	37	44
CCc1nnc(NC(=O)c2nc(S(=O)(=O)Cc3ccccc3)ncc2Cl)s1	0	-	34	0	0	0	69	48
NNC(=O)CSc1c(-c2ccccc2)c2cc(Cl)ccc2[nH]c1=O	0	-	0	0	0	0	-	-

Screening results (PubChem)
